Data reported in PubChem BioAssay (NCI).
Compounds without any hit were thinned out: in the full panel of roughly 83,000, 20% have a hit.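 Interpretation: 100, growth as untreated; towards 0, rising growth inhibition; 0, no net growth; 0 to -100, cell death. Compounds scoring below 10 were considered active.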 Values without a mark were called inactive. Activity calls are given as the source filed them.

What was measured:
Test in all cases: NCI-60 one-dose screen, 48 h (100 = growth as untreated, 0 = no growth, -100 = all killed)
Conditions in all cases: 10 µM unless noted
SK-MEL-2 melanoma = test system: SK-MEL-2 melanoma
EKVX NSCLC = test system: EKVX NSCLC
SN12C renal = test system: SN12C renal
UO-31 renal = test system: UO-31 renal
TK-10 renal = test system: TK-10 renal
ACHN renal = test system: ACHN renal
CCRF-CEM leukemia = test system: CCRF-CEM leukemia
MOLT-4 leukemia = test system: MOLT-4 leukemia
A498 renal = test system: A498 renal
CAKI-1 renal = test system: CAKI-1 renal

Row | SMILES | growth (SK-MEL-2 melanoma) | growth (EKVX NSCLC) | growth (SN12C renal) | growth (UO-31 renal) | growth (TK-10 renal) | growth (ACHN renal) | growth (CCRF-CEM leukemia) | growth (MOLT-4 leukemia) | growth (A498 renal) | growth (CAKI-1 renal)
1 | CCN(CC)CC[n+]1cc2cc(OC)c(OC)cc2c2ccc3cc4c(cc3c21)OCO4 | 14.8% | 17.5% | 3.54% (active) | 8.71% (active) | 12.2% | 8.72% (active) | 1.03% (active) | -5.52% (active) |  | 
2 | O=C1c2ccc3c4c(ccc(c24)C(=O)N1CCCNCc1ccccc1Cl)C(=O)N(CCCNCc1ccccc1Cl)C3=O | -60.6% (active) | -46.7% (active) | -87.1% (active) | -35% (active) | -54.9% (active) | -39.3% (active) | -15.5% (active) | -24.4% (active) |  | 
3 | NS(=O)(=O)c1ccc(CCN2C(=O)C3C(C2=O)C2(Cl)C(Cl)=C(Cl)C3(Cl)C2(Cl)Cl)cc1 (stereo not given) | 99% | 93% | 99.9% | 85.8% | 110% | 111% | 49.6% | 88.3% | 114% | 
4 | C#Cc1cccc(NC(=O)Nc2cccc(NC(=O)CCl)c2)c1 | 6.45% [8.25 µM] (active) | 102% [8.25 µM] | -67.7% [8.25 µM] (active) | -64.7% [8.25 µM] (active) | -59.8% [8.25 µM] (active) | -72.7% [8.25 µM] (active) | 14.9% [8.25 µM] |  | 76.5% [8.25 µM] | 
5 | COc1cccc(/C=N/NC(=O)c2cnn3c2NC(c2ccccc2)C3)c1Oc1ccccc1 (stereo not given) | 66.2% | 93.7% | 104% | 77.4% | 94.3% | 87% | 79.4% | 75.2% |  | 
6 | COc1ccc(-c2[nH][nH]c(=O)c2-c2nc3ccccc3s2)cc1 | 104% | 99.9% | 98.4% | 86.6% | 108% | 106% | 99.1% | 102% |  | 
7 | CC(C)(C)c1cc(/C=N/NC(=O)c2ccccc2NC(=O)c2cccs2)c(O)c(C(C)(C)C)c1 | 36.9% | 35% | 40.6% | 10.7% | 28.8% | 21.9% | 4.59% (active) | 16.5% |  | 
8 | O=S(=O)(NCCCNc1nccc(-c2c(-c3cccc(O)c3)nc3occn23)n1)c1ccc(Cl)cc1 | 52.5% | 99.6% | 71.5% | 89.8% | 143% | 81% | 73.2% | 71.3% |  | 
9 | CCCOC(=O)N[C@H]1CCc2c(Cl)c(OC)c(OC)c(OC)c2-c2ccc(SC)c(=O)cc21 | 48.2% | 48.1% | 20.5% | 23.1% | 49.3% | 30.7% | 7.4% (active) | 8.02% (active) |  | 
10 | Cc1cc2cc3ccc(N(C)C)cc3nc2cc1N | -20.2% (active) | -7.41% (active) | -26% (active) | 19.1% | 9.89% (active) | 0.143% (active) | 5.51% (active) |  | -2.05% (active) | 
11 | COc1cc2c(c(OC)c1OC)-c1ccc(NNC(=S)N(Cc3cccc(C[N+](Cc4cccc(CNC56CC7CC(CC(C7)C5)C6)c4)(Cc4cccc(CNC56CC7CC(CC(C7)C5)C6)c4)Cc4cccc(CN(C(=S)NNc5ccc6c(cc5=O)[C@@H](NC(C)=O)CCc5cc(OC)c(OC)c(OC)c5-6)C56CC7CC(CC(C7)C5)C6)c4)c3)C34CC5CC(CC(C5)C3)C4)c(=O)cc1[C@@H](NC(C)=O)CC2 (stereo not given in full) | -20.3% (active) | 44.7% | 12.2% | 39.7% | 48.7% |  | -6.54% (active) | -17% (active) | -5.83% (active) | 29%
12 | COc1cccc(-c2nc3occn3c2-c2ccnc(NCCNS(=O)(=O)c3cccc4ccccc34)n2)c1 | 107% | 114% | 103% | 85.7% | 123% |  | 123% | 97.4% |  | 86.6%
13 | CCNc1nc2ccc(Nc3ccnc4cc(Cl)ccc34)cc2[nH]1 | 103% | 89.9% | 75.3% | 84.9% | 99.4% |  | 42.8% |  | 89.5% | 98.9%
14 | Cn1c(-c2c(N)n(CCCN3CCOCC3)c3nc(C#N)c(C#N)nc23)nc2ccccc21 | 109% | 66.3% | 40.5% | 12.4% | 46.8% |  |  | 31.5% | 90.6% | 57.6%
15 | COc1cc(/C=N/NC(=O)c2cnn3c2NC(c2ccccc2)C3)ccc1Oc1ccccc1 (stereo not given) | 1.74% (active) | 58.1% | 63.8% | 51.5% | 46.8% |  | 29.3% | 49.7% |  | 26%
16 | COc1cc(-c2n/c(=C\c3c(O)[nH]c4ccc(Cl)cc34)cc3c2=Nc2ccccc2-3)ccc1F | 67.8% |  | 3.41% (active) | -61.4% (active) | 1.18% (active) | -41.8% (active) |  |  | 96.2% | 62.9%
17 | COC(=O)/C=C1\S/C(=N\NC(=O)c2cc3ccc2/C=C\c2ccc(cc2)/C=C\3)N(Cc2ccccc2)C1=O | 85.6% | 77.7% | 61.2% | 45% | 95.5% |  | 3.83% (active) | 1.09% (active) |  | 65.8%
18 | COc1cc(C2C3=C(COC3=O)N(CCO)c3cc4c(cc32)CCC4)cc(OC)c1OC (stereo not given) | 6.85% (active) |  | 23.9% | 31.9% | 55.3% | 26.1% |  |  | -20.4% (active) | 28.7%
19 | Cc1ccc(C(=O)/C(=C/c2ccc([N+](=O)[O-])cc2)SCc2ccc(Cl)cc2)cc1 | 91.5% | 89% | 70.3% | 48.2% | 90.8% |  | 8.74% (active) | 19.8% | 81% | 74.8%
20 | Cc1ccc(-c2[nH][nH]c(=O)c2-c2nc3ccccc3s2)cc1 | 108% | 97.4% | 98.7% | 78.7% | 107% |  | 93.3% |  |  | 
21 | N#Cc1c(-c2cccc([N+](=O)[O-])c2)nc(SCC(=O)c2ccc(Cl)cc2)[nH]c1=O | 110% | 99.8% | 96.9% | 80.6% | 102% |  | 2.87% (active) |  | 92.3% | 88.8%
22 | COc1ccc(C(=O)c2cc(OC)c(OC)c(OC)c2)cc1O | 59.6% | 43.8% | 15.2% | 32.7% | 65.3% |  | 5.92% (active) | 15.4% | 75% | 37.2%
23 | CNC(=O)c1cccc(Cn2nc(C)c(NC(=O)c3ccc(COc4ccc(C(F)(F)F)cc4C)cc3)c2C)c1 | 48.9% | 34% | 56.6% | 47.3% | 55.5% |  | 54.4% | 18% |  | 47%
24 | O=C(NO)c1ccc(-n2nc(-c3ccccc3)c3ccccc32)cc1 | 90.9% | 42.3% | 32.9% | 34.6% | 31.5% |  | 12.9% | 26.9% | 58.8% | 
25 | CNC(=O)c1cccc(Cn2nc(C)c(NC(=O)c3ccc(COc4ccc(C(F)(F)F)cc4C)cc3)c2C)n1 | 50.5% | 37.5% | 59.8% | 50.8% | 56.2% |  | 60.2% | 29.6% |  | 46.4%
26 | O=C(O)c1ccc(NCc2cn(-c3ccc(C(F)(F)F)cc3)nc2-c2ccc(C(=O)O)cc2)cc1 | 112% | 98% | 103% | 84.2% | 106% |  | 106% | 109% |  | 95.8%
27 | O=C(N/N=C/c1ccc(Oc2ccccc2)cc1)c1cnn2c1NC(c1ccccc1)C2 (stereo not given) | 4.54% (active) | 77.6% | 71.8% | 60.7% | 66.8% |  | 67.5% | 75.1% |  | 33.6%
28 | COc1ccc(/C=C2\COc3ccc(-c4ccccc4)cc3C2=O)c(OC)c1 | 101% | 161% | 83.8% | 86.2% | 94.8% |  | 71.2% | 57.9% | 128% | 116%
29 | CCCCC/C=C/C(C)=C/C1CC(C)C/C=C/CCC(O)C(OC(N)=O)CCC(C)CC(O)C(C)C(=O)O1 (stereo not given) | 92.6% | 91.9% | 97.2% | 64.3% | 100% |  |  |  | 71.7% | 78.9%
30 | COc1cc(C2=C(c3cn(C)c4ccccc34)COC2=O)cc(OC)c1OC | 27.7% | 28.2% | 25% | 10.4% | 44.2% |  | 8.87% (active) | 12.2% |  | 7.16% (active)
